The panel holds about 79,000 compounds, 15% with a hit somewhere; the sample as a whole holds those more often. The source made the active and inactive calls. Cut-off read from the data, not from the text of the source: active = growth inhibition above about 70%; inactive = the rest.
What was measured:
[1] = NCI Yeast Anticancer Drug Screen. Data for the mlh1 strain (AID 171);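 note: 0% = growth of vehicle-treated control cultures of the same strain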; conditions: S. cerevisiae mlh1 strain growth inhibition, stronger effect = higher value
Procedure, shortened: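 Vehicle-normalised growth inhibition of a repair- or checkpoint-altered yeast strain following compound treatment.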

[2] = NCI Yeast Anticancer Drug Screen. Data for the sgs1 strain (AID 173);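 note: 0% = growth of vehicle-only control cultures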; conditions: S. cerevisiae sgs1 mutant, stronger effect = higher value
Procedure, shortened: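 Screen format: yeast with repair or checkpoint alterations, compound exposure, growth read relative to vehicle.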

[3] = NCI Yeast Anticancer Drug Screen. Data for the mlh1 rad18 strain (AID 175); conditions: S. cerevisiae mlh1 rad18 strain growth inhibition, stronger effect = higher value
Procedure, shortened: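 Vehicle-treated cultures served as the reference for growth inhibition in a yeast strain carrying DNA damage repair alterations exposed to each compound.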

[4] = NCI Yeast Anticancer Drug Screen. Data for the rad18 strain (AID 177); conditions: S. cerevisiae rad18 mutant growth inhibition, stronger effect = higher value
Procedure, shortened: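 Test articles were incubated with altered yeast defective in DNA damage repair. Results are given as inhibition of growth versus vehicle.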

[5] = NCI Yeast Anticancer Drug Screen. Data for the rad52 strain (AID 147);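 note: 0% = growth of vehicle-treated control cultures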; conditions: S. cerevisiae rad52 mutant growth inhibition, stronger effect = higher value
Procedure, shortened: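 Vehicle-treated cultures served as the reference for growth inhibition of compound-exposed yeast bearing a DNA repair mutation.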

[6] = NCI Yeast Anticancer Drug Screen. Data for the wt1 strain (AID 149);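 note: 0% = growth of vehicle-treated wt1 cultures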; conditions: S. cerevisiae wt1 strain (SPY 50644) growth inhibition, stronger effect = higher value
Procedure, shortened: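 Using yeast strain wt1, compound-induced growth inhibition was determined against vehicle-treated cultures.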

[7] = NCI Yeast Anticancer Drug Screen. Data for the rad50EPP+ strain (AID 151);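 note: 0% = growth of vehicle-treated control cultures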; conditions: S. cerevisiae rad50 mutant strain, stronger effect = higher value
Procedure, shortened: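 In this screen, rad50EPP+ yeast were exposed to compounds. Growth inhibition was scored against vehicle-treated controls.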

[8] = NCI Yeast Anticancer Drug Screen. Data for the mgt1 strain (AID 153); conditions: S. cerevisiae mgt1 mutant growth inhibition, stronger effect = higher value
Procedure, shortened: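 mgt1 strain exposed; growth vs vehicle control recorded as inhibition.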

[9] = NCI Yeast Anticancer Drug Screen. Data for the rad50 strain (AID 155);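 note: 0% = growth of vehicle-only cultures of the same strain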; conditions: S. cerevisiae rad50 strain growth inhibition, stronger effect = higher value
Procedure, shortened: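 Relative growth inhibition (compound vs vehicle) was measured in yeast with a defined repair-gene alteration.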

[10] = NCI Yeast Anticancer Drug Screen. Data for the rad14 strain (AID 159);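 note: 0% = growth of vehicle-treated control cultures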; conditions: S. cerevisiae rad14 strain growth inhibition, stronger effect = higher value
Procedure, shortened: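 Screen for anticancer potential: a yeast strain altered in DNA damage repair is grown with compound, and reduced growth is quantified against vehicle controls.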

[11] = NCI Yeast Anticancer Drug Screen. Data for the sgs1 mgt1 strain (AID 161);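 note: 0% = growth of cultures given vehicle only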; conditions: S. cerevisiae sgs1 mgt1 strain, stronger effect = higher value
Procedure, shortened: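 Read-out: growth inhibition vs vehicle controls. Cells: mutant yeast strain deficient in DNA damage repair.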

[12] = NCI Yeast Anticancer Drug Screen. Data for the CLN2oe strain (AID 163);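 note: 0% = growth of vehicle-only control cultures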; conditions: S. cerevisiae CLN2oe strain, stronger effect = higher value
Procedure, shortened: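 Inhibition relative to vehicle-treated yeast is reported. Cells: strain with genetic alteration in cell-cycle control, grown with compound.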

[13] = NCI Yeast Anticancer Drug Screen. Data for the cln2 rad14 strain (AID 165);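 note: 0% = growth equal to vehicle treated cultures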; conditions: S. cerevisiae cln2 rad14 strain, stronger effect = higher value
Procedure, shortened: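 Each compound was tested on cln2 rad14 yeast. Inhibition of growth was calculated against vehicle-exposed controls.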

[14] = NCI Yeast Anticancer Drug Screen. Data for the bub3 strain (AID 167); conditions: S. cerevisiae bub3 mutant strain, stronger effect = higher value
Procedure, shortened: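 Screening used yeast with an engineered genetic alteration affecting cell cycle control. Compound-exposed cultures were compared with vehicle cultures, and reduced growth was taken as inhibition.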

[15] = NCI Yeast Anticancer Drug Screen. Data for the wt2 strain (AID 169);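 note: 0% = growth of vehicle-treated yeast cultures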; conditions: S. cerevisiae wt2 strain growth inhibition, stronger effect = higher value
Procedure, shortened: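 Inhibition of yeast growth was determined after compound treatment, normalised to controls receiving only vehicle.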

[16] = NCI Yeast Anticancer Drug Screen. Data for the mec2-1 strain (AID 157); conditions: S. cerevisiae mec2-1 strain, stronger effect = higher value
Procedure, shortened: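 Vehicle-treated cultures served as reference for growth inhibition of compound-exposed mec2-1 yeast.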

[17] = at 5.0 µM (retest, dose inferred, filed as 0.5)
[18] = at 50.0 µM (retest, dose inferred, filed as 5.0)

Measured: growth inhibition

CC1CCN(CCC(=O)c2ccc(Cl)cc2)CC1
inactive: [1]; at 1.2 µM 2% | [1]; at 3.7 µM 14% | [1]; at 11.0 µM 26% | [1]; at 33.0 µM 26% | [1]; at 100.0 µM 40% | [2]; at 1.2 µM 5% | [2]; at 3.7 µM 32% | [2]; at 11.0 µM 45% | [2]; at 33.0 µM 62% | [2]; at 100.0 µM 66% | [3]; [17] 21% | [3]; [18] 52% | [3]; at 50.0 µM 58.1% | [4]; at 1.2 µM 5% | [4]; at 3.7 µM 18% | [4]; at 11.0 µM 17% | [4]; at 33.0 µM 28% | [4]; at 100.0 µM 42%

O=[N+]([O-])c1ccc([N+]2=NC(c3ccccc3)=NN(c3ccccc3)C2)cc1
active: [8]; at 100.0 µM 95% | [10]; at 100.0 µM 93% | [11]; at 50.0 µM 74.5% | [14]; [18] 91% | [14]; at 50.0 µM 78% | [14]; at 100.0 µM 87% | [15]; at 100.0 µM 95% | [1]; at 100.0 µM 93% | [2]; at 100.0 µM 91% | [3]; at 50.0 µM 80.5% | [4]; at 100.0 µM 70%
inactive: [5]; at 1.2 µM 8% | [5]; at 3.7 µM 11% | [5]; at 11.0 µM 10% | [5]; at 33.0 µM 14% | [5]; at 100.0 µM 56% | [6]; at 1.2 µM 3% | [6]; at 3.7 µM 5% | [6]; at 11.0 µM 4% | [6]; at 33.0 µM 3% | [6]; at 100.0 µM 51% | [7]; at 1.2 µM 6% | [7]; at 3.7 µM 12% | [7]; at 11.0 µM 21% | [7]; at 33.0 µM 22% | [7]; at 100.0 µM 20% | [8]; at 1.2 µM 6% | [8]; at 3.7 µM 5% | [8]; at 11.0 µM 7% | [8]; at 33.0 µM 21% | [9]; at 1.2 µM 5% | [9]; at 3.7 µM -6% | [9]; [17] 1% | [9]; at 11.0 µM -9% | [9]; at 33.0 µM 15% | [9]; [18] 30% | [9]; at 50.0 µM 67.3% | [9]; at 100.0 µM 63% | [10]; at 1.2 µM 4% | [10]; at 3.7 µM 8% | [10]; at 11.0 µM 20% | [10]; at 33.0 µM 44% | [11]; [17] -1% | [11]; [18] 17% | [12]; at 1.2 µM -5% | [12]; at 3.7 µM -3% | [12]; at 11.0 µM -2% | [12]; at 33.0 µM 2% | [12]; at 100.0 µM 40% | [13]; [17] 9% | [13]; [18] 20% | [13]; at 50.0 µM 21.4% | [14]; at 1.2 µM -2% | [14]; at 3.7 µM 0% | [14]; [17] 10% | [14]; at 11.0 µM 12% | [14]; at 33.0 µM 30% | [15]; at 1.2 µM 0% | [15]; at 3.7 µM 2% | [15]; at 11.0 µM 1% | [15]; at 33.0 µM 11% | [1]; at 1.2 µM 1% | [1]; at 3.7 µM 4% | [1]; at 11.0 µM 6% | [1]; at 33.0 µM 19% | [2]; at 1.2 µM 0% | [2]; at 3.7 µM 1% | [2]; at 11.0 µM 2% | [2]; at 33.0 µM 28% | [3]; [17] -2% | [3]; [18] 48% | [4]; at 1.2 µM 3% | [4]; at 3.7 µM 4% | [4]; at 11.0 µM 2% | [4]; at 33.0 µM 11%

O=Nc1c(NO)ccc2nn(-c3ccccc3)nc12
active: [5]; at 11.0 µM 98% | [5]; at 33.0 µM 98% | [5]; at 100.0 µM 98% | [6]; at 11.0 µM 96% | [6]; at 33.0 µM 98% | [6]; at 100.0 µM 96% | [9]; at 11.0 µM 96% | [9]; at 33.0 µM 97% | [9]; [18] 99% | [9]; at 100.0 µM 98% | [16]; at 11.0 µM 95% | [16]; at 33.0 µM 98% | [16]; [18] 99% | [16]; at 50.0 µM 88.5% | [16]; at 100.0 µM 97% | [10]; at 11.0 µM 97% | [10]; at 33.0 µM 98% | [10]; at 100.0 µM 98% | [11]; [18] 99% | [11]; at 50.0 µM 87.2% | [12]; at 11.0 µM 97% | [12]; at 33.0 µM 98% | [12]; at 100.0 µM 98% | [13]; [18] 99% | [13]; at 50.0 µM 89.1% | [14]; at 11.0 µM 95% | [14]; at 33.0 µM 98% | [14]; [18] 99% | [14]; at 50.0 µM 90.4% | [14]; at 100.0 µM 97% | [15]; at 11.0 µM 96% | [15]; at 33.0 µM 99% | [15]; at 100.0 µM 98% | [1]; at 11.0 µM 97% | [1]; at 33.0 µM 98% | [1]; at 100.0 µM 98% | [2]; at 3.7 µM 79% | [2]; at 11.0 µM 98% | [2]; at 33.0 µM 99% | [2]; at 100.0 µM 98% | [3]; [17] 77% | [3]; [18] 98% | [3]; at 50.0 µM 91.5% | [4]; at 1.2 µM 79% | [4]; at 3.7 µM 90% | [4]; at 11.0 µM 97% | [4]; at 33.0 µM 97% | [4]; at 100.0 µM 97%
inactive: [5]; at 1.2 µM 29% | [5]; at 3.7 µM 68% | [6]; at 1.2 µM 12% | [6]; at 3.7 µM 27% | [7]; at 1.2 µM 22% | [7]; at 3.7 µM 33% | [7]; at 11.0 µM 51% | [7]; at 33.0 µM 65% | [7]; at 100.0 µM 66% | [9]; at 1.2 µM 12% | [9]; at 3.7 µM 42% | [9]; [17] 18% | [9]; at 50.0 µM 38% | [16]; at 1.2 µM 9% | [16]; at 3.7 µM 36% | [16]; [17] 1% | [10]; at 1.2 µM 7% | [10]; at 3.7 µM 31% | [11]; [17] 14% | [12]; at 1.2 µM 5% | [12]; at 3.7 µM 35% | [13]; [17] 37% | [14]; at 1.2 µM 3% | [14]; at 3.7 µM 45% | [14]; [17] 1% | [15]; at 1.2 µM 25% | [15]; at 3.7 µM 41% | [1]; at 1.2 µM 6% | [1]; at 3.7 µM 30% | [2]; at 1.2 µM 61%

Source: PubChem BioAssay (NCI)
